Bioassay records deposited in PubChem BioAssay by Sanford-Burnham Center for Chemical Genomics.
Rows were chosen to be rich in hits. Some 4% of all compounds tested hit in one or more screens of this group.
Peg3 promoter: inhibitors of Peg3 promoter. actives 1.7% (n = 360,000). HeLa PEG-Prom luciferase reporter, luminescence, overnight. inhibition, % at 20 µM;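 active = inhibition of at least 50% at 20 µM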
TWEAK Fn14 block: TWEAK-Fn14 signaling inhibition. TWEAK-stimulated Fn14 reporter cells, luciferase luminescence, 8 h. actives 2% (n = 360,000). inhibition, % at 10 µM; in the data active = inhibition above about 50%
HIF-2a inh: blocks HIF-2a reporter activity. inhibition, % at 18.8 µM. actives 0.72% (n = 360,000). 786-0 RCC cells HIF-2a reporter, luciferase luminescence, overnight;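 active = inhibition of the luminescence signal of 40% or more relative to plate controls, in a single-dose primary screen at 18.75 µM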
CF NFkB block: cystic fibrosis NF-kB activation inhibition | inhibition, % at 5 µM | KKLEB NF-kB-GFP reporter, PAF-induced, GFP fluorescence overnight | actives 0.86% (n = 360,000);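 active = at least 50% inhibition at 5 µM, scaled per plate between neutral and stimulator controls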;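 also: PAF is a Pseudomonas aeruginosa culture filtrate used as stimulus; plate controls were PAF-stimulated DMSO wells for no effect and unstimulated DMSO wells for full effect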
TROY signal inh: TROY signaling inhibition; Q293 LMP1-TROYcd NF-kB luciferase reporter, 4 h; inhibition, % at 10 µM; actives 0.98% (n = 360,000);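 active = compounds whose plate-normalised and pattern-corrected inhibition of the luciferase reporter signal at the single screening dose is 50% or more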
KKLEB tox: CF airway cell cytotoxicity counter-screen. KKLEB CF airway cells viability, ATPlite luminescence, overnight; active compounds read low; cells stimulated with P. aeruginosa culture filtrate. activity change (cytotoxicity), % at 5 µM. actives 0.36% (n = 360,000). AID 602141;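 active = corrected activity change at or below -50% at 5 µM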
* hit, by the source's call; ! = not active in a repeat.

`Cc1c(C(=O)NN)nn(-c2ccc(Cl)cc2)c(=O)c1C#N` gave Peg3 promoter -21.6, TWEAK Fn14 block 64.7*, HIF-2a inh 6.5, CF NFkB block 6.5, TROY signal inh 54.6* and KKLEB tox -15.5.
For CC(OC(=O)c1ccccc1Oc1ccccc1)C(=O)NC1CC1 (configuration not stated) the results were Peg3 promoter 15.7, TWEAK Fn14 block 9.8, HIF-2a inh 5.6, CF NFkB block -13.9, TROY signal inh 58.7* and KKLEB tox 0.1.
CC1(C)COC(/C=C/c2ccc([N+](=O)[O-])cc2)=N1 was read as Peg3 promoter 3.4, TWEAK Fn14 block 62.0*, HIF-2a inh -77.0, CF NFkB block 41.5, TROY signal inh -66.4 and KKLEB tox -19.2.
Screening CN1C(=O)c2cccc3c(S(=O)(=O)N4CCCC4C(=O)O)ccc1c23 (configuration not stated) returned Peg3 promoter 7.0, TWEAK Fn14 block -5.3, HIF-2a inh 6.9, CF NFkB block 20.9, TROY signal inh 7.2 and KKLEB tox -2.1.
COc1cc(-c2cc(C(=O)Nc3cccc(C(C)=O)c3)c3ccccc3n2)cc(OC)c1OC was read as Peg3 promoter 38.4, TWEAK Fn14 block 59.6*, HIF-2a inh -0.6, CF NFkB block 46.5, TROY signal inh 8.8 and KKLEB tox -8.7.
Screening CC1CCN(C(=O)COC(=O)c2nn(C)c(=O)c3ccccc23)CC1 returned Peg3 promoter -2.9, TWEAK Fn14 block -23.8, HIF-2a inh 14.0, CF NFkB block 4.9, TROY signal inh 10.7 and KKLEB tox -3.0.
Screening CCOC(=O)O[C@]1(C(=O)COC(=O)CC)CC[C@H]2[C@@H]3CCC4=CC(=O)C=C[C@]4(C)[C@H]3[C@@H](O)C[C@@]21C returned Peg3 promoter -30.4, TWEAK Fn14 block 8.0, HIF-2a inh 15.7, CF NFkB block 76.7*, TROY signal inh 14.5 and KKLEB tox 9.3.
Screening Cc1ccc(NC(=O)NCC2CCN(Cc3cc(C)ccc3Cl)CC2)c(C)c1 returned Peg3 promoter 10.2, TWEAK Fn14 block -2.4, HIF-2a inh 5.7, CF NFkB block 4.0, TROY signal inh 2.5 and KKLEB tox -1.2.
O=C(N=Nc1c(O)[nH]c2ccc(Br)cc12)c1cc(-c2cccc3ccccc23)n[nH]1 was read as Peg3 promoter 54.9*, TWEAK Fn14 block 35.4, HIF-2a inh -36.8, CF NFkB block -40.1, TROY signal inh 6.6 and KKLEB tox 12.2.
Screening c1ccc(-c2cc3nc(NCc4cccs4)nc(NCc4ccc5occc5c4)c3s2)cc1 returned Peg3 promoter 63.5*, TWEAK Fn14 block -15.0, HIF-2a inh -94.7, CF NFkB block -0.7, TROY signal inh -39.1 and KKLEB tox -25.8.
Screening OC(CSc1ccccc1Cl)CN1CCN(c2ccccc2F)CC1 (configuration not stated) returned Peg3 promoter -6.9, TWEAK Fn14 block 31.6, HIF-2a inh -3.0, CF NFkB block 2.7, TROY signal inh 63.5* and KKLEB tox -2.8.
CN(Cc1ccccc1Cl)C(=O)CCNC(=O)c1ccco1 was read as Peg3 promoter -8.4, TWEAK Fn14 block 18.5, HIF-2a inh -7.7, CF NFkB block 6.5, TROY signal inh -11.6 and KKLEB tox 1.6.
`Clc1ccc(-c2cn3ccccc3n2)cc1` gave Peg3 promoter -170.7, TWEAK Fn14 block 59.6*, HIF-2a inh -180.9, CF NFkB block -36.8, TROY signal inh 8.3 and KKLEB tox -13.0.
Screening O=C(CSC1=NS(=O)(=O)c2ccccc21)Nc1ccccc1 returned Peg3 promoter 71.1*, TWEAK Fn14 block -14.0, HIF-2a inh -52.4, CF NFkB block 11.7, TROY signal inh -27.6 and KKLEB tox 3.2.
For CC(Oc1ccc(Cl)cc1Cl)c1nc(-c2ccc(NC(=O)c3ccccn3)cc2)no1 (configuration not stated) the results were Peg3 promoter -167.6, TWEAK Fn14 block 52.8*, HIF-2a inh -152.0, CF NFkB block 23.0, TROY signal inh 21.4 and KKLEB tox -49.8.
For Cn1c(SCC(=O)c2ccc3c(c2)Cc2ccccc2-3)nnc1-c1cccc(N)c1 the results were Peg3 promoter 21.3, TWEAK Fn14 block 9.5, HIF-2a inh -11.3, CF NFkB block 17.3, TROY signal inh -40.4 and KKLEB tox 3.0.
Screening CCN(CC)CCOc1ccc(/C(=C(\Cl)c2ccccc2)c2ccccc2)cc1 returned Peg3 promoter 81.1*, TWEAK Fn14 block -27.5, HIF-2a inh 9.7, CF NFkB block 38.8, TROY signal inh 4.0 and KKLEB tox 32.5.
For CNC(=O)NC(=O)C(C)OC(=O)CCCc1nc2ccccc2s1 (configuration not stated) the results were Peg3 promoter 3.6, TWEAK Fn14 block 0.5, HIF-2a inh 6.6, CF NFkB block -6.9, TROY signal inh -39.0 and KKLEB tox -12.2.
Screening CC(=O)Nc1ccc(Br)c2ccccc12 returned Peg3 promoter 5.6, TWEAK Fn14 block 4.8, HIF-2a inh 18.7, CF NFkB block 4.2, TROY signal inh 1.9 and KKLEB tox 8.0.
Cc1cc(NC(=O)CCN2CCN(CCO)CC2)ccc1Br was read as Peg3 promoter 10.3, TWEAK Fn14 block -17.3, HIF-2a inh 6.7, CF NFkB block -6.6, TROY signal inh 18.6 and KKLEB tox 9.6.
Screening O=C1/C(=C\c2cc(Br)cc(Br)c2O)SC(=S)N1Cc1ccccc1 returned Peg3 promoter 72.5*, TWEAK Fn14 block 10.3, HIF-2a inh 1.9, CF NFkB block 26.1, TROY signal inh 38.4 and KKLEB tox -45.3.
For CCCCNc1c(-c2ccc(SC(C)CC)cc2)nc2cnccn12 (configuration not stated) the results were Peg3 promoter 48.0, TWEAK Fn14 block -15.5, HIF-2a inh -102.0, CF NFkB block 13.3, TROY signal inh -35.2 and KKLEB tox 6.7.
`CC/C(=N/Nc1cccc(C)c1)c1cnnc(SC)n1` gave Peg3 promoter 36.8, TWEAK Fn14 block -51.7, HIF-2a inh 8.6, CF NFkB block 55.3*, TROY signal inh -33.2 and KKLEB tox -51.5*.
CC(N)c1csc(Nc2nncc3ccccc23)n1 (configuration not stated) was read as Peg3 promoter -74.9, TWEAK Fn14 block 9.1, HIF-2a inh -74.0, CF NFkB block -7.5, TROY signal inh 5.0 and KKLEB tox 0.6.
For CN1CCc2c(sc3nc(SCC(N)=O)n(-c4ccccc4)c(=O)c23)C1 the results were Peg3 promoter -13.1, TWEAK Fn14 block 56.8*, HIF-2a inh -2.4, CF NFkB block -18.9 and KKLEB tox -4.5.
For CC(C)(C)N(Cc1ccccc1)C(=O)c1cc2ccccc2o1 the results were Peg3 promoter 11.1, TWEAK Fn14 block -13.8, HIF-2a inh 16.9, CF NFkB block 21.5, TROY signal inh 2.5 and KKLEB tox -19.0.
`CC/C(=N\Nc1ccccc1[N+](=O)[O-])c1ccc(O)cc1` gave Peg3 promoter -66.7, TWEAK Fn14 block 4.5, HIF-2a inh -115.1, CF NFkB block 17.2, TROY signal inh 52.6* and KKLEB tox -0.7.
